# In PubChem BioAssay AID588342 (National Center for Advancing Translational Sciences (NCATS), 2011):
# The whole screen tested about 360,000 compounds, of which about 25,000 (6.9%) were called active. Another 9% or so got no clear call; they are omitted. Only a selection was taken, and actives are over-represented in it overall. Unmarked numbers belong to inactive results. The call rests on the fitted dose curve; in most records, active means well fitted inhibition curve with a large enough effect; inconclusive means small, poorly fitted or top-dose-only effect; inactive means flat fitted curve, though single readings scatter.
# Target: Luciferin 4-monooxygenase (Photinus pyralis) (UniProt P08659)
# Test: qHTS profiling assay for firefly luciferase inhibitor/activator using purifed enzyme and Km concentrations of substrates (counterscreen for miR-21 project); further: nearly all actives have a fitted effect of over 55% in size;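 on activity change, negative = inhibition: plate controls were vehicle for no effect and reference inhibitor for full effect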
# Conditions: purified FLuc, luminescence inhibition; series mostly up to 57.5 µM; activity change, negative = inhibition: at the top concentration
# Procedure, shortened: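 Purified P. pyralis luciferase (10nM final) with 10uM D-luciferin and 10uM ATP (Km levels) in 50mM Tris acetate pH 7.5, 10mM Mg acetate, 0.01% Tween-20, 0.05% BSA; qHTS 6-point titration, ~60 µM downward; luminescence read.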
# Potency means the concentration at half of the fitted maximal effect.
# Luciferin 4-monooxygenase (Photinus pyralis), sequence (P08659 whole entry, looked up): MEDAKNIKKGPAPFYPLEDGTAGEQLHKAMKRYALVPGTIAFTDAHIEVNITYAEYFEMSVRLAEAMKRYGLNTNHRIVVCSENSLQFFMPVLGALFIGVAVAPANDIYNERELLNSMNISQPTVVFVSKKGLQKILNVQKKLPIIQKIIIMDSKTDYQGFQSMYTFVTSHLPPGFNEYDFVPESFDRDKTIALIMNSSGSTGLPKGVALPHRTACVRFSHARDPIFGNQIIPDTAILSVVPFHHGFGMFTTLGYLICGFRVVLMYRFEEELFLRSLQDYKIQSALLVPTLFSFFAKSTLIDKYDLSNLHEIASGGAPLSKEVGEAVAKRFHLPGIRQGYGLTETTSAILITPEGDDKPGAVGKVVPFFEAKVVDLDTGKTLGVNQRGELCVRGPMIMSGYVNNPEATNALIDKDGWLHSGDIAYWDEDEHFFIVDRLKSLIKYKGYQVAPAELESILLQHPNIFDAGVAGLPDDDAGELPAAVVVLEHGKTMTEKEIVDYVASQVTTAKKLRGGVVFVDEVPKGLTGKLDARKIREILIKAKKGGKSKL
Structure (SMILES),"activity change, negative = inhibition",Potency
O=C1/C(=C/c2coc3ccc(O)cc3c2=O)SC(=S)N1c1ccccc1,-7.68%,–
Cc1ccc(CN2CC(C(=O)NNC(=O)Cn3ccc(C(F)(F)F)n3)CC2=O)cc1 (centres undefined),4.2%,–
O=C(CCNS(=O)(=O)c1ccccc1)NCCCc1ccccc1,-1.01%,–
COc1ccc(Nc2nc(=O)[nH]nc2C)cc1,10.5%,–
CNC(=O)c1csc(Cc2c(Cl)sc3ccc(Cl)cc23)n1,-1.07%,–
COc1c(C=O)c(CCN(C)C(=O)c2ccc(F)cc2)cc2c1OCO2,1.83%,–
COC(=O)[C@H](CC(C)C)NC(=O)N1CCCCC1C (some centres undefined),4.28%,–
Cc1cc(C)cc(NC(=O)CSc2nc(=O)n(CCN3CCOCC3)c3c2CCC3)c1,-2.95%,–
COCCN(C(=O)CCC(=O)Nc1nccs1)C(C(=O)NCCC(C)C)c1ccc(F)cc1 (centres undefined),-0.256%,–
Cc1cccc(NC(=O)CSc2nnc(-c3ccco3)o2)c1,6.83%,–
Cc1c(NC(=O)CSc2nnc(-c3cccnc3)n2N)c(=O)n(-c2ccccc2)n1C,5.52%,–
O=C(Cn1cc(/C=N/NC(=O)c2cccc(C(F)(F)F)c2)c2ccccc21)Nc1ccc(F)cc1,0.0534%,–
O=S(=O)(Nc1cccc(-c2ccc(N3CCOCC3)nn2)c1)c1ccc(Cl)c(Cl)c1,–,5.36 µM (active)
Cc1nn(C)c2c1c(C(F)(F)F)cc(=O)n2C(C)C(=O)NCc1ccc(Cl)cc1 (centres undefined),-6.42%,–
CC(=O)c1ccc(NC(=O)C2CCN(S(=O)(=O)c3c(C)noc3/C=C/c3ccc(C)cc3)CC2)cc1,1.25%,–
COc1ccc(OC)c(/C(C)=N\NC(=O)c2cc3cc(Cl)ccc3n2C)c1,0.109%,–
CCN(CC(=O)Nc1ccc2c(c1)OCO2)S(=O)(=O)c1ccccc1,-11.9%,–
Cc1ccc(S(=O)(=O)N2CCCc3cc(NS(=O)(=O)c4cc(C)ccc4C)ccc32)cc1,-7.12%,–
O=C(O)c1cscn1,-0.163%,–
COc1cc(OC)c(C(=O)OCC(=O)N2CC(=O)Nc3ccccc32)cc1OC,0.484%,–
CCOc1ccc(CNC(=O)c2cc(=O)[nH]c3ccc(S(=O)(=O)N4CCCCC4)cc23)cc1,1.65%,–
CCOC(=O)C1(Cc2ccccc2C)CCCN(C(=O)c2ccc(COC)o2)C1 (centres undefined),–,21.3 µM (active)
O=C(Nn1cnc2ccccc2c1=O)c1ccc(F)cc1Cl,–,13.5 µM (active)
CCOC(=O)c1nn(-c2cccc(C)c2)cc1C(=O)c1ccccc1,–,9.53 µM (active)
O=C(OCC(=O)N1CCCC1)c1ccc(Cl)nc1,2.43%,–
CCOC(=O)/C=c1\s/c(=C\c2ccc(C#N)cc2)c(=O)n1CC(=O)Nc1cccc(C)c1C,2.08%,–

Structure (SMILES),"activity change, negative = inhibition",Potency
COc1cccc(/C=C2/SC(=S)N(CC(=O)NC3C=CS(=O)(=O)C3)C2=O)c1 (centres undefined),–,6.75 µM (active)
CCCC(=O)N1c2ccc(-c3csc(N)n3)cc2CC1C (centres undefined),–,7.57 µM (active)
COCCn1c(CCC(=O)Nc2cc(C)ccc2C)nc2cccnc21,-0.522%,–
CCOc1ccc(C(=O)CCN2CCOCC2)cc1,1.6%,–
CCCCC(CC)C(=O)Nc1ccc(Cl)cn1 (centres undefined),-1.5%,–
CCOc1cc(/C=C(\C#N)C(=O)Nc2ccccc2C)ccc1OCc1cc(=O)n2nc(CC)sc2n1,0.577%,–
O=C(CC1Oc2ccc(Cl)cc2NC1=O)NCc1ccccc1 (centres undefined),-6.6%,–
O=C(NCC1CCCO1)c1cc2c(s1)CCCC2 (centres undefined),–,12 µM (active)
CCc1ccc(NC(=O)CN2C(=O)CCSc3ccc(S(=O)(=O)N4CCCC4)cc32)cc1,2.18%,–
COc1ccccc1C1C(C(=O)N2CCCCC2)=C(C)Nc2nc3ccccc3n21 (centres undefined),1.67%,–
C=CCNc1scc(-c2ccccc2)[n+]1CC=C,-2.24%,–
Cc1cccc(N2C(=O)c3ccc(C(=O)Nc4cccc(C(=O)O)c4)cc3C2=O)c1,–,1.51 µM (active)
Cc1c(NC(=O)c2cc(-c3ccc(Cl)s3)nc3ccccc23)c(=O)n(-c2ccccc2)n1C,-19.2%,–
CCOCCCNC(=O)c1c(NC(=O)c2nc(SC)ncc2Cl)sc2c1CCCC2,-1.87%,–
CCc1ccccc1NC(=O)CN(C)C(=O)c1cc(C2CC2)nn1-c1ccccc1,2.08%,–
Cc1ccc2nc(/C(C#N)=C\c3ccc(OC(=O)c4cccs4)cc3)[nH]c2c1,-3.56%,–
O=C(Nc1ccc(Cl)cn1)c1cnn2cccnc12,–,7.57 µM (active)
Cc1ccc(O)c(NC(=O)c2cc(-c3ccc(F)cc3)no2)c1,-8.31%,–
CCOc1ccccc1CNCc1c(C(=O)O)c(C)n(Cc2ccc(C)cc2)c1C,-2.11%,–
COCCNC(=O)Nc1ccc2nc(-c3ccco3)c(-c3ccco3)nc2c1,–,21.3 µM (active)
CC(=O)c1ccc2c(ccc3ccccc32)c1,–,21.3 µM (active)
Cc1ccc(CSc2nc3ccsc3c(=O)n2CCC(C)C)cc1,1.43%,–
O=C(Nc1cccc(C(=O)N2CCCC2)c1)c1ccccc1,-2.48%,–
COc1cccc(CNC(=O)c2cc(=O)[nH]c3ccc(S(=O)(=O)N4CCCCC4)cc23)c1,3.34%,–
Cc1c(C)c2ccc(OCC(=O)N3CCC(C(=O)O)CC3)c(C)c2oc1=O,–,23.9 µM (active)
Cc1nc2ccccn2c(=O)c1NC(=O)c1c(F)cccc1F,3.3%,–

Structure (SMILES),"activity change, negative = inhibition",Potency
COc1cccc(N(CC(=O)NC2CCCC2)C(=O)Cn2nnc(-c3ccc(C)o3)n2)c1,6.13%,–
COc1ccc(NC(=O)CCCN2C(=O)C(c3ccccc3)Oc3cccnc32)cc1 (centres undefined),-5.7%,–
Cc1cc(C)n2nc(C(=O)OCC(=O)N(C)CC(=O)Nc3ccc(F)cc3)nc2n1,4.22%,–
C=CCNC(=O)c1ccc2c3n(nc2c1)-c1ccc(C)cc1CO3,–,2.39 µM (active)
CCOC(=O)/C(C#N)=C/c1ccc(OCC(=O)Nc2ccccc2)c(OC)c1,-13.1%,–
Cc1cc(NC(=O)c2cnn3cccnc23)n(-c2ccccc2)n1,3.79%,–
CCNS(=O)(=O)c1ccc(NC(=O)CSc2nc(-c3ccco3)cc(C(F)(F)F)n2)cc1,2.67%,–
COc1ccc(Cl)cc1NC(=O)CN(C)CC(=O)Nc1ccc2c(c1)OCO2,3.37%,–
CCc1nn(CC(=O)N2CCN(c3cccc(C(F)(F)F)c3)CC2)c(=O)c2cc3occc3n12,-1.64%,–
COc1ccc(CC(=O)N2N=C(C)CC2(O)C(F)(F)F)cc1 (centres undefined),0.709%,–
Cn1c(=O)n(Cc2ccco2)c(=N)c2c3c(sc21)CCCC3,-1.02%,–
O=C(NCCCN1CCN(c2cccc(Cl)c2)CC1)c1nnc(Cc2ccc(F)cc2Cl)o1,-10.2%,–
O=C(NCCc1ccccc1)c1ccc2c(c1)N(Cc1ccc(F)cc1)C(=O)c1ccccc1S2(=O)=O,-0.75%,–
CCn1c(COc2cccc(OC)c2)nnc1SCC(=O)N1CCOCC1,6.62%,–
CCCC(=O)Nc1nc2ccc(NC(=O)c3cccnc3)cc2s1,-20.6%,–
CC(=O)Nc1ccc(-c2nc3ccccc3o2)cc1,–,3.01 µM (active)
CC(C)(C)c1ccc(S(=O)(=O)N2CCN(C(=O)c3cc(-c4ccc(Br)cc4)n[nH]3)CC2)cc1,0.458%,–
CC1=NN(c2ccc(Cl)c(C(=O)O)c2)C(=O)/C1=C/c1ccc(-c2ccccc2[N+](=O)[O-])o1,–,4.78 µM (active)
CCOc1ccc(CC(=O)Nc2ccc(S(=O)(=O)Nc3cc(C)on3)cc2)cc1OCC,-1.96%,–
Cc1nc(CNS(=O)(=O)c2ccc(Oc3ccccc3)cc2)cs1,–,inactive
COc1ccc(C(=O)OCC(=O)NC(=O)CCSc2ccccc2)cc1,-10.5%,–
CC(C)(COC(=O)Nc1ccccc1)COC(=O)Nc1ccccc1,-14.3%,–
CCC1CCCCN1C(=O)Nc1cccc(NC(=O)N2CCCCC2CC)c1 (centres undefined),-7.69%,–
Cc1ccsc1-c1cc(C(=O)O)c2c(ccc3ccccc32)n1,–,5.36 µM (active)
Cc1noc2ncnc(NCc3ccccc3Cl)c12,-5.3%,–
O=C(O)C1CCN(C(=O)OCc2ccccc2)CC1,–,10.7 µM (active)

Structure (SMILES),"activity change, negative = inhibition",Potency
CCOc1ccc(CCNC(=O)c2c(C)oc3ncn(C)c(=O)c23)cc1,-15.7%,–
Cc1cc(NS(=O)(=O)c2ccc(NC(=O)c3ccccc3C)cc2)nc(C)n1,-3.53%,–
CN(c1ccccc1)S(=O)(=O)c1ccc(Cl)c(C(=O)NCCc2c[nH]c3ccccc23)c1,1.57%,–
CC(C)C(NC(=O)c1ccc(Cl)cc1)C(=O)O (centres undefined),-0.225%,–
CCCCSc1nnc(-c2ccc(C)cc2)o1,–,2.69 µM (active)
CC(C)(C)Nc1nc(-c2ccccn2)nc2ccccc12,-1.03%,–
CCC(=O)N1CCc2cc(S(=O)(=O)NC(C(=O)Nc3ccc(C(C)=O)cc3)C(C)C)ccc21 (centres undefined),3.87%,–
COc1cc(/C=N/NC(=O)CCc2n[nH]c(=O)[nH]c2=O)ccc1O,-13.2%,–
CC1CCN(C(=O)c2ccc(CSc3ccc(Cl)cc3)cc2)CC1,-1.34%,–
Cc1ccc(Cl)cc1NC(=O)CCS(=O)(=O)c1ccc(Br)s1,-5.76%,–
O=S(=O)(NCc1ccc(Cl)cc1Cl)c1cccs1,-19.7%,–
Cc1ccc2c(=O)c(C(=O)c3ccc(Cl)cc3)cn(CC(=O)NC3CCCCC3)c2n1,-2.08%,–
COC(=O)[C@H](C)NC(=O)Nc1ccc(OC(F)(F)F)cc1,0.295%,–
CN(C(=O)c1ccccn1)c1nnc(-c2ccccn2)s1,–,3.38 µM (active)
CCc1ccc(CNCc2c(C(=O)O)n(Cc3ccc(F)cc3Cl)c3cc(OC)ccc23)cc1,-6.35%,–
O=C(c1cnn2ccccc12)N1CCc2ccccc21,–,6.75 µM (active)
COc1ccc(N(C)C(=O)C2CCN(S(=O)(=O)c3cc(Br)cc4c3N(C(C)=O)CC4)CC2)cc1,-2.94%,–
CC12C(=O)N(c3ccccc3)C(=O)C1C(c1ccccc1)N1CCCN12 (centres undefined),0.0847%,–
COc1ccc(-n2c(SCC(=O)Nc3ccc(Cl)c(C)c3)nc3n[nH]c(C)c3c2=N)cc1,-0.344%,–
COc1ccccc1Nc1cc(C(=O)NCCCN(C)C2CCCCC2)c2ccccc2n1,-13.2%,–
Cc1c(C(=O)N/N=C/c2ccccc2)[nH]c2c([N+](=O)[O-])cccc12,3.01%,–
CC(C)CCN(C(=O)Nc1ccc(Cl)c(Cl)c1)C(C)c1cccs1 (centres undefined),2.6%,–
O=C(/C=C/c1ccccc1Cl)Nc1ccc(S(=O)(=O)Nc2ncccn2)cc1,–,13.5 µM (active)
Cc1oc(C)c2c(=O)cc(-c3ccc4c(c3)OCO4)cc(OC(=O)c3ccc(Cl)cc3)c12,-12.7%,–
CCOc1ccc(C(O)Cc2nc3ccccc3n2C)cc1 (centres undefined),-11.3%,–
CCOC(=O)c1ccc(NC(=O)c2c(NCc3cccc(OC)c3)sc3c2CCC3)cc1,0.213%,–
